SMILES strings stand for the structures. This is part of a sample that, as a whole, favours compounds with a hit. Of some 83,000 tested, about 20% had one in any assay.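 Results are percent growth after 48 hours of single-concentration exposure. 100 means growth as in untreated cells, lower positive values show inhibition; negative values down to -100 show cell death.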 Active and inactive are the calls of the source.

The experiment has as its system U251 CNS. Briefly: NCI-60 one-dose screen, 48 h (100 = growth as untreated, 0 = no growth, -100 = all killed). The note with it: 10 µM unless noted. As to the method:
Growth inhibition of the U251 human tumor cell line is measured as a screen for anti-cancer activity. Cells are grown in 96 well plates and exposed to the test compound for 48 hours. Compounds are tested at a single concentration, which is 10^-5 M for most compounds. The reported endpoint is percent growth (GI% or GIPRCNT), where numbers from 0 - 100% represent growth inhibition, and numbers from -100% - 0 represent cell death. For example, a value of 40 represents 60% growth inhibition. A value of 0 means no net growth occurred over the course of the experiment. A value of -40 indicates 40% of cells at the beginning of the experiment died by the end of the experiment. A value of -100 means all cells are dead at the end of the experiment.
NCI-60 Human Tumor Cell Lines Screen was performed using the standard one-dose NCI protocol, which is described in more detail at https://dtp.cancer.gov/discovery_development/nci-60/default.htm.
Compounds with GIPRCNT values below 10 were considered active. Activity score was based on GIPRCNT using the following formula: […]
Score is 0 for GIPRCNT values of 100 or above, 50 for GIPRCNT values of 0, and 100 for GIPRCNT values of -100.
With `O=C(/C=C/c1sc(Cl)nc1Cl)c1ccccc1`, the growth is 69.9% (inactive).

As for `O=C(Oc1cccc2ccccc12)Oc1cccc2ccccc12`, the growth is 103% (inactive).

With `S=c1nc(-c2ccccc2)oc(=NC2CCCCC2)n1C1CCCCC1`, the growth was 18.8% (inactive).

Take `N[C@@H](Cc1ccccc1)[C@@H](O)C(=O)NCc1ccc(F)cc1`: the growth is 104% (inactive).

With `Cc1c(C(=O)NCCN2CCOCC2)cn2ncnc(Oc3ccc(NC(=O)Nc4ccc(Cl)c(C(F)(F)F)c4)cc3)c12`, the growth was 14.5% (inactive).

In the case of `c1ccc2cc(C[n+]3ccn(CCCCCCn4cc[n+](Cc5ccc6ccccc6c5)c4)c3)ccc2c1`, the growth was 34.4% (inactive).

Regarding `Cc1ncc(C(=O)Nc2ccc(CN3CCN(C)CC3)c(C(F)(F)F)c2)cc1C#Cc1ccc(N)nc1`, the growth is 17.6% (inactive).

`COc1ccc(C(=O)C[C@]2(O)C(=O)Nc3c(Cl)ccc(Cl)c32)cc1`: the growth was 33.9% (inactive).

On to `COc1cc(C(=O)c2cnc(-c3c[nH]c4cccc(C)c34)[nH]2)cc(OC)c1OC`, for which the growth was 17.7% (inactive).

In the case of `c1cc(-c2nnc(SSc3ncnc4nc[nH]c34)o2)ccn1`, the growth is 72.4% (inactive).

For the compound `COc1nc2ccc(C)cc2cc1-c1nc2c(cnn2-c2ccc(Br)cc2)c(=O)[nH]1`, the growth was 15.2% (inactive).

As for `CCCCNC(=O)Oc1ccc(/C(=C(\C)c2ccc(Cl)cc2)c2ccc(OCCN3CCCCC3)cc2)cc1`, the growth was 59.3% (inactive).

Consider `Cc1nc2ccccc2n1CC1C(=O)NC(=O)NC1=O`, for which the growth is 99.4% (inactive).

Regarding `Cc1ccc(NC2=C(Cl)C(=O)c3nc(C)ccc3C2=O)cc1`, the growth is 41.3% (inactive).

With `O=C(N/N=C/[C@H](O)[C@@H](O)[C@@H](O)[C@H](O)CO)c1ccc(NC(=O)c2cccnc2)cc1`, the growth is 102% (inactive).

In the case of `c1ccc2cc(C[n+]3ccn(CCCCCCCCCCCCn4cc[n+](Cc5ccc6ccccc6c5)c4)c3)ccc2c1`, the growth is -84.6% (active).

Consider `COc1ccc(S(=O)(=O)n2c3ccccc3n3ncc(-c4nnc(C)o4)c23)cc1`, for which the growth is 31.6% (inactive).

For the compound `O=c1cc(SCc2ccccc2)nc[nH]1`, the growth is 107% (inactive).

`COc1ccn2c(C(C)=O)cc(C(=O)c3ccc4c(c3)Sc3ccccc3N4)c2c1`: the growth is 17.9% (inactive).

Turning to `Cc1ccc2sc3c(NCCN)nc4ccccc4c3c(=O)c2c1`, the growth is 49.7% (inactive).

`O=C(CCOCCNC(=O)COc1ccc2c(c1)OCC(c1ccc(F)cc1)C2=O)NCCCC(O)(P(=O)(O)O)P(=O)(O)O` (stereo not given): the growth is 107% (inactive).

As for `NS(=O)(=O)c1ccc(N=Nc2ccc(-c3nn4cc(-c5ccccc5)nc4s3)cc2)cc1`, the growth was 99.7% (inactive).

Regarding `Cc1ccc2nc(NC(=O)CSc3nc(Cl)c(C#N)c(-c4ccccc4)n3)sc2c1`, the growth is 99.1% (inactive).

Take `COc1cc(/C=C/c2c(C(C)=O)c(C)nc3ccccc23)cc(OC)c1OC`: the growth was 39% (inactive).

Regarding `COc1cc(/C=C/c2ccccc2)cc(OC)c1`, the growth is 84.1% (inactive).

`CCCCN(C)N=Nc1ccc(C(N)=O)cc1`: the growth is 108% (inactive).

As for `CCOC(=O)c1nc(Nc2ccc(C(C)=O)cc2)sc1C`, the growth was 101% (inactive).

In the case of `COc1ccc([C@H]2c3cc(OC)c(OC)cc3C=C(C=O)C2CO)cc1OC` (stereo not given in full), the growth is 36.2% (inactive).

Regarding `Cc1ccc2c(n1)C(=O)C(Cl)=C(Nc1ccccc1C(C)C)C2=O`, the growth was 80.4% (inactive).

Turning to `O=C1COCCN1c1ccc(NCc2cn(C(=O)c3ccc(Cl)cc3)c3ccccc23)cc1`, the growth was 50.9% (inactive).

In the case of `COc1ccc2[nH]c(-c3ccccc3)c(/C=C(\C#N)S(=O)(=O)c3ccccc3)c2c1`, the growth was 39% (inactive).

In the case of `Cc1ccc(-c2nc(SCC(=O)Nc3nc(-c4ccc(Cl)cc4)cs3)[nH]c(=O)c2C#N)cc1`, the growth was 94% (inactive).

Turning to `CC1=C(SCCC(=O)OC(C[Se]C2=C(C)C(=O)c3ccccc3C2=O)C(=O)NC(C)(C)C)C(=O)c2ccccc2C1=O` (stereo not given), the growth is -69% (active).

On to `COc1ccc2c(c1OC)C(=O)O[C@H]2[C@H]1c2c(cc3c(c2OC)OCO3)CCN1C`, for which the growth was 97.2% (inactive).

Take `NCCOc1ncccc1/C=C1\C2C=CC=CC2C2C=CC(F)=CC12` (stereo not given): the growth was 10.8% (inactive).

With `CCc1cccc2c1S/C(=C/c1ccc(OC)cc1)C2=O`, the growth was 41.7% (inactive).

As for `CNC(=O)c1cc(-n2ccc3cc(NC(=O)c4ccc(N5CCOCC5)c(C(F)(F)F)c4)ccc32)ccn1`, the growth is 50.3% (inactive).

For `S=C(c1cccs1)N1CCN(c2cccc(Cl)c2)CC1`, the growth is 93.7% (inactive).

As for `CNC(=O)c1[nH]cc(-c2ccccc2)c1-c1cc(OC)c2c(c1OC)OCO2`, the growth was 96% (inactive).

Consider `CCN(CC)S(=O)(=O)c1ccc(NC(=O)CSc2nnc(C)n2-c2ccccc2)cc1`, for which the growth was 104% (inactive).

The values above are taken from PubChem BioAssay (NCI).
